# Results published in PubChem BioAssay (NCATS).
# Results filed as inconclusive are left out. A call without a number means that no potency is given here. A number with no mark means an inactive call. Calls of active or inactive are those of the source. The call rests on the fitted dose curve; in most records, active means well fitted curve in the direction sought with a large enough effect; inconclusive means small, poorly fitted or top-dose-only effect, or another doubt; inactive means no such curve, though single readings can be large; an effect the other way counts as inactive or inconclusive. Where a SMILES comes first, the peptide text is derived from it.
# Legend:
# [1] = P-glycoprotein substrates identified in KB-3-1 adenocarcinoma cell line, qHTS therapeutic library screen (AID 1346986); further: nearly all actives have a fitted effect of over 60% in size
# In short: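 72 h cell-killing screen, 500 cells/well, CellTiter-Glo luminescence. Paired lines KB-3-1/KB-8-5-11; P-gp dependence checked by tariquidar co-treatment and HEK-293 MDR-19 versus empty-vector cells.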
# [2] = P-glycoprotein substrates identified in KB-8-5-11 adenocarcinoma cell line, qHTS therapeutic library screen (AID 1346987); further: nearly all actives have a fitted effect of over 65% in size; on activity change, negative = cytotoxicity: series mostly up to about 44 µM
# In short: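 Compounds are pinned in dose-response onto KB-8-5-11 cells (500 cells/well, colchicine-free medium) and left 72 h at 37 degree C. CellTiter-Glo luminescence then yields AC50 values.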
# [3] = tested on: Zika virus NS2B-NS3 protease (unlinked complex); experiment: Primary screen GU Rhodamine qHTS for Zika virus inhibitors: Unlinked NS2B-NS3 protease assay (AID 1347159); further: nearly all actives have a fitted effect of over 60% in size; further: potency means the concentration at half of the fitted maximal effect
# In short: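 Unlinked NS2B/NS3, 25 nM; Rhod110 peptide, 1.5 microM; compounds, up to 114 microM. Reaction run 15 min at RT in 10 mM Tris-HCl pH 8.0, 0.01% Tween 20; kinetic fluorescence change fitted with a 4-parameter Hill model.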
# [4] = tested on: Zika virus NS2B-NS3 protease (linked construct); experiment: Primary screen NINDS Rhodamine qHTS for Zika virus inhibitors (AID 1347160); further: nearly all actives have a fitted effect of over 55% in size
# In short: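 Single-chain NS2B-NS3 protease, 25 nM, pH 8.0; compounds preincubated 15 min. Activity: Rhodamine110 release from 1.5 microM substrate over 15 min, room temperature, data fitted to 4-parameter Hill.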
Structure (SMILES),Potency [1],Potency [2],Potency [3],Potency [4],outcome [1],"activity change, negative = cytotoxicity [2]","activity change, negative = inhibition [3]",outcome [2]
Cc1noc2c1-c1ccccc1C(c1ccc(Cl)cc1)=N[C@H]2CC(N)=O,inactive,inactive,inactive,inactive,–,–,–,–
CCCCCOC(=O)Nc1nc(=O)n(C2O[C@H](C)[C@@H](O)[C@H]2O)cc1F (some centres not stated),inactive,inactive,inactive,inactive,–,–,–,–
CCC(C)(C)C1CCc2c(sc(NC(=O)c3ccc(Br)cc3)c2C#N)C1 (configuration not stated),inactive,inactive,inactive,inactive,–,–,–,–
C=CC(C)(O)CC/C=C(\C)C(=O)O[C@@H]1[C@@H](O)[C@H](OC(C)(C=C)CC/C=C(\C)C(=O)O)O[C@H](CO)[C@H]1OC(=O)/C(C)=C/CCC(C)(O)C=C (some centres not stated),inactive,inactive,inactive,inactive,–,–,–,–
CCC(C)C(=O)O[C@H]1C[C@](C)(O)[C@]23OC(C)(C)[C@H](C[C@H](OC(=O)c4ccccc4)[C@]2(COC(C)=O)[C@H]1OC(=O)C(C)CC)[C@H]3OC(C)=O (some centres not stated),inactive,inactive,inactive,inactive,–,–,–,–
OC[C@@]1(O)CO[C@@H](OC[C@H]2O[C@@H](OCc3ccccc3)[C@H](O)[C@@H](O)[C@@H]2O)[C@@H]1O,inactive,inactive,inactive,inactive,–,–,–,–
C/C=C(\C)C(=O)OCC1OC(OC2OC(CO)C(O)C(O)C2O)C(O)C(O)C1O (configuration not stated),inactive,inactive,inactive,inactive,–,–,–,–
CC(=O)c1ccc(O[C@@H]2OC[C@@H](O)[C@H](O)[C@H]2O[C@]2(CO)O[C@H](CO)[C@@H](O)[C@@H]2O)c(O)c1,inactive,inactive,inactive,inactive,–,–,–,–
Cc1cccc(-c2nn3c(c2-c2ccnc4ccc(C(N)=O)cc24)CCC3)n1,inactive,inactive,inactive,inactive,–,–,–,–
NC(Cc1c[nH]c2ccc(O)cc12)C(=O)O (configuration not stated),inactive,inactive,inactive,inactive,–,–,–,–
COC(=O)C1=CO[C@@H](O[C@@H]2O[C@H](CO)[C@@H](O)[C@H](O)[C@H]2O)[C@@H]2[C@@H](CO)[C@@H](O)C(O)[C@H]12 (some centres not stated),inactive,inactive,inactive,inactive,–,–,–,–
CC(NC(=O)[C@H](Cc1ccccc1)NC(=O)OCc1ccccc1)C(=O)CF (some centres not stated),inactive,inactive,inactive,inactive,–,–,–,–
CC/C=C\[C@H](O)[C@H](O)C1=C(C)C(=O)[C@]2(O1)C(=O)N[C@@](O)(C(=O)c1ccccc1)[C@@H]2O,inactive,inactive,inactive,inactive,–,–,–,–
CN(C)c1ccc(C2O[C@@H](c3ccccc3)C[C@H](c3ccccc3)O2)cc1 (some centres not stated),inactive,inactive,inactive,inactive,–,–,–,–
C[C@H](/C=C/[C@@]1(O)[C@H](C)CC(=O)CC1(C)C)O[C@@H]1O[C@H](CO[C@@H]2OC[C@@H](O)[C@H](O)[C@H]2O)[C@@H](O)[C@H](O)[C@H]1O,inactive,inactive,inactive,inactive,–,–,–,–
C[C@H](O)C(O)(C(=O)OCc1ccccc1NC(=O)CCC(N)C(=O)O)[C@H](C)O (some centres not stated),inactive,inactive,inactive,inactive,–,–,–,–
Cc1occc(=O)c1O[C@@H]1O[C@H](COC(=O)CC(C)(O)CC(=O)O)[C@@H](O)[C@H](O)[C@H]1O (some centres not stated),inactive,inactive,inactive,inactive,–,–,–,–
Cc1cc(C(=O)N2Cc3cnn(C)c3Nc3ccccc32)ccc1CNC(=O)N1CCN(Cc2cc(O)cc(O)c2)CC1,inactive,inactive,inactive,inactive,–,–,–,–
Cn1cc(CCn2cnc(-c3cnn(C)c3)c2-c2ccc(C#N)cc2)cn1,inactive,inactive,inactive,inactive,–,–,–,–
C=CC(C)(O)CC/C=C(\C)C(=O)O[C@@H]1[C@@H](O)[C@H](OC(C)(C=C)CC/C=C(\C)C(=O)O[C@@H]2O[C@H](CO)[C@@H](O)[C@H](O)[C@H]2O)O[C@H](CO)[C@H]1OC(=O)/C(C)=C/CCC(C)(O)C=C (some centres not stated),–,–,inactive,inactive,inactive [at 9.29 µM],2.84% [at 9.29 µM],–,–
CC1CCC2(C(=O)O)CCC3(C)C(=CCC4C5(C)C[C@@H](O)[C@@H](O)C(C)(CO)C5CCC43C)C2C1(C)O (some centres not stated),inactive,inactive,inactive,inactive,–,–,–,–
CC1(C)CC2C(O)C3=C(CC(C)(O)C2C1)C(=O)OC3 (configuration not stated),inactive,inactive,inactive,inactive,–,–,–,–
C[C@@H](c1ccccc1)N(C(N)=NC#N)c1cccc2ncccc12,inactive,inactive,inactive,inactive,–,–,–,–
O=C(O[C@H]1[C@H](Oc2ccc(O)cc2CO)O[C@H](CO)[C@@H](O)[C@@H]1O)c1ccccc1,inactive,inactive,inactive,inactive,–,–,–,–

Structure (SMILES),Potency [1],Potency [2],Potency [3],Potency [4],outcome [1],"activity change, negative = cytotoxicity [2]","activity change, negative = inhibition [3]",outcome [2]
C=C1CC23CC(=O)C4C(CO)(CO)CCCC4(C)C2CCC1C3 (configuration not stated),inactive,inactive,inactive,inactive,–,–,–,–
O=C(NCC(=O)N1CCCC1)Nc1ccc2ccccc2c1,inactive,inactive,inactive,inactive,–,–,–,–
COC(=O)[C@H](Cc1cccc(C(=N)N)c1)[C@@H](C)NC(=O)c1ccc(-c2cc[n+]([O-])cc2)cc1,inactive,inactive,inactive,inactive,–,–,–,–
CCC(=O)OCC(=O)[C@@]1(OC(=O)CC)[C@@H](C)C[C@H]2[C@@H]3CCC4=CC(=O)C=C[C@]4(C)[C@@]3(F)[C@@H](O)C[C@@]21C,inactive,inactive,inactive,inactive,–,–,–,–
CC(=O)OC1C(CO)OC(O[C@H]2[C@H](OC(=O)[C@]34CCC(C)(C)C[C@H]3C3=CCC5[C@@]6(C)CC[C@H](O[C@@H]7O[C@H](C(=O)O)[C@@H](O)[C@H](O[C@@H]8OC[C@@H](O)[C@H](O)[C@H]8O)[C@H]7O[C@@H]7O[C@H](CO)[C@H](O)[C@H](O)[C@H]7O)[C@@](C)(C=O)C6CC[C@@]5(C)[C@]3(C)C[C@H]4O)O[C@H](C)[C@H](OC3OC(C)C(OC4OCC(O)C(O)C4O)C(O)C3O)[C@@H]2O)C(O)C1O (some centres not stated),–,–,–,inactive,inactive [at 9.29 µM],1.85% [at 9.29 µM],21.3% [at 19.1 µM],–
CC(C)=CCC[C@](C)(O[C@@H]1O[C@H](CO[C@@H]2O[C@@H](CO)[C@H](O)[C@H]2O)[C@@H](O)[C@H](O)[C@H]1O)[C@H]1CC[C@]2(C)[C@@H]1[C@H](O)C[C@@H]1[C@@]3(C)CC[C@H](O[C@@H]4O[C@H](CO)[C@@H](O)[C@H](O)[C@H]4O[C@@H]4O[C@H](CO)[C@@H](O)[C@H](O)[C@H]4O)C(C)(C)[C@@H]3CC[C@]12C,inactive,inactive,inactive,inactive,–,–,–,–
Cc1cn(-c2cc(NC(=O)c3ccc(C)c(Nc4nccc(-c5cnccn5)n4)c3)cc(C(F)(F)F)c2)cn1,inactive,inactive,inactive,inactive,–,–,–,–
CC1=COC(OC2OC(CO)C(O)C(O)C2O)C2C(CO)CC(OC(=O)/C=C/c3ccc(O)cc3)C12 (configuration not stated),inactive,inactive,inactive,inactive,–,–,–,–
C/C=C(\C)C(=O)OC[C@H]1O[C@@H](O[C@H]2[C@@H](O[C@H]3O[C@H](COC(=O)/C(C)=C/C)[C@@H](O)[C@H](O)[C@H]3O[C@@H]3O[C@H](CO)[C@@H](O)[C@H](OC(=O)/C(C)=C/C)[C@H]3O)O[C@H](COC(=O)/C(C)=C/C)[C@@H](O)[C@@H]2O)[C@H](O)[C@@H](O)[C@@H]1O,–,–,inactive,inactive,inactive [at 9.29 µM],–,–,inactive [at 9.29 µM]
COCCN1CCC(C(=O)NO)(S(=O)(=O)c2ccc(Oc3ccc(OC(F)(F)F)cc3)cc2)CC1,inactive,inactive,inactive,inactive,–,–,–,–
OCC1=C[C@@H](O)[C@@H]2C=CO[C@@H](O[C@@H]3O[C@H](CO)[C@@H](O)[C@H](O)[C@H]3O)[C@H]12,inactive,inactive,inactive,inactive,–,–,–,–
COC(=O)[C@H](Cc1ccc([N+](=O)[O-])cc1)NC(=O)c1cccc2ccccc12,inactive,inactive,inactive,inactive,–,–,–,–
COc1ccc(-n2[nH]c3c(cnc4ccccc43)c2=O)cc1,inactive,inactive,inactive,inactive,–,–,–,–
Cc1ccc(-n2nc(C(C)(C)C)cc2NC(=O)Nc2cc(COc3cccnc3)[nH]n2)cc1,inactive,inactive,inactive,inactive,–,–,–,–
O=C(C[C@@H]1C(C(=O)O)=CO[C@@H](O[C@@H]2O[C@H](CO)[C@@H](O)[C@H](O)[C@H]2O)/C1=C\CO)OCCc1ccc(O)cc1,inactive,inactive,inactive,inactive,–,–,–,–
C=CCc1ccc(O[C@@H]2O[C@H](CO)[C@@H](O)[C@H](O)[C@H]2O)c(O[C@@H]2O[C@H](CO)[C@@H](O)[C@H](O)[C@H]2O)c1,inactive,inactive,inactive,inactive,–,–,–,–
CC/C=C/C=C/C1(C)OC(CC(CO)OC)=CC1=O (configuration not stated),inactive,inactive,inactive,inactive,–,–,–,–
COC(=O)C1=CO[C@@H](O[C@@H]2O[C@H](CO)[C@@H](O)[C@H](O)[C@H]2O)[C@H]2[C@@H]1[C@H](O)C[C@]2(C)O,inactive,inactive,inactive,inactive,–,–,–,–
C=C1CCC2[C@](C)(CCC[C@]2(C)C(=O)O)[C@H]1CC/C(C)=C/C(=O)OC (some centres not stated),inactive,inactive,12.6 µM (active),inactive,–,–,–,–
O=C(O)C(Cc1ccccc1)NC(=O)C1CCCN1 (stereo not drawn) (H-Pro-Phe-OH; configuration not given here),inactive,inactive,inactive,inactive,–,–,–,–
CC(C)(O)C1OC1C1=CC(=O)C2(C)OC2C1O (configuration not stated),inactive,inactive,inactive,inactive,–,–,–,–
CC1(C)C=Cc2c(ccc3c2N=C2C(C)(C)[C@@H]4C[C@]56CCCN5C(=O)[C@@]4(C[C@]23O)NC6=O)O1,inactive,inactive,inactive,inactive,–,–,–,–
CC(CCc1ccc(O)cc1)O[C@@H]1O[C@H](CO[C@@H]2OC(CO)[C@H](O)[C@H]2O)[C@@H](O)[C@H](O)[C@H]1O (some centres not stated),inactive,inactive,inactive,inactive,–,–,–,–
CC1(C)C[C@@H]2[C@H](C1)[C@@]1(C)C[C@]13C(O)OC[C@]3(O)[C@H]2O (some centres not stated),inactive,inactive,inactive,inactive,–,–,–,–
